Consider 23 molecules from PubChem BioAssay (NCATS).

Each structure is given as a SMILES string. Inconclusive results are not listed. Where a call stands in place of a potency, no number is given. Active and inactive are the calls of the source. Calls come from the whole dose curve; as a rule, active = well fitted inhibition curve with a large enough effect; inconclusive = small, poorly fitted or top-dose-only effect; inactive = flat fitted curve, though single readings scatter.

Chain of Calcium and integrin-binding protein 1 (Homo sapiens) (Q99828 whole entry, looked up): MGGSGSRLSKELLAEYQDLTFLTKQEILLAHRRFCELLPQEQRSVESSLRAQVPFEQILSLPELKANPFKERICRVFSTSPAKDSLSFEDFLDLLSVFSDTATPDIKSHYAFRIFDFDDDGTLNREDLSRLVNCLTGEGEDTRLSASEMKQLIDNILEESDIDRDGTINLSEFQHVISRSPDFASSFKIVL

This assay addresses Calcium and integrin-binding protein 1 (Homo sapiens) (UniProt Q99828). Nature of the assay: Primary qHTS for Identification of Calcium Integrin Binding Protein 1 (CIB1) Competitor (AID 1508620). Note: top concentration of the series differs between compounds. The conditions noted are these: CIB1-GST / FITC-alphaIIb peptide fluorescence polarization; series mostly up to 114 µM. The essentials: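 Fluorescence polarization competition: GST-tagged CIB1 (1 uM final) preincubated with compound 15 min at room temperature, then FITC-labelled alphaIIb peptide (100 nM final) added. After 15 min at room temperature, polarization read at Ex 480/Em 540.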
A general note: In qHTS, concentration-response curves come from the screen itself.
In the case of `CC(=O)Nc1sc2c(c1-c1cc3ccccc3[nH]1)CCNC2`, the Potency result was “inactive”. Regarding `Cc1ccc(-c2ccc(=O)n(CC(=O)N(C)C(C)C(C)C)n2)cc1` (stereo not drawn), the Potency result is “inactive”. With `O=C(CNC(=O)c1ccc2ccccc2c1)OC(C(=O)Nc1cc(C(F)(F)F)ccc1Cl)c1ccccc1` (stereo not drawn), the Potency entry is “inactive”. For `COc1cc(Cn2ncc3c4sc(C)cc4n(C)c3c2=O)cc(OC)c1` the value was “inactive”; for `COc1ccc(C2=Nn3c(nnc3-c3ccccc3O)SC2)cc1`, “inactive”. `Cc1ccc(/C=C/C(=O)Nc2cccc([S+](=O)([O-])Nc3ccccc3F)c2)cc1`: the Potency entry is “inactive”. On to `Fc1ccc(-c2ccc(Nc3nc(-c4ccncc4)nc4ccccc34)cc2F)cc1`, for which the Potency result is “inactive”.

On to `O=c1c2ccccc2nc2sc(Nc3cccc4ccccc34)nn12`, for which the Potency entry is “inactive”. For `O=C(NCc1ccc(F)cc1)n1c(-c2ccccc2)c(P(=S)(c2ccccc2)c2ccccc2)c2ccccc21` the value was “inactive”. The same measure for `COc1cc(O)c(C(CC(=O)N2CCC(c3ccccc3)CC2)c2ccc(OC)c(OC)c2)c(OC)c1` (stereo not drawn): “inactive”; for `Cc1csc(CNc2ncnc3ccc(-c4ccco4)cc23)c1`: “inactive”; for `CC(=O)c1ccc(N2CCN(S(=O)(=O)c3ccc4[nH]c(=O)[nH]c4c3)CC2)cc1`: “inactive”.

As to `CC(C)N1Cc2ccc(Nc3nn4c(=O)c5ccccc5nc4s3)cc2C1`, the Potency result is “inactive”. The same measure for `O=C(Nc1ccc2sccc2c1)Nc1nnc(-c2cccnc2)s1`: “inactive”. As for `Cc1cc2c(s1)c1cnn(Cc3cccc(C(F)(F)F)c3F)c(=O)c1n2C`, the Potency entry is “inactive”. For `CCCCN(C)C(=O)Cn1nc(-c2ccncc2)ccc1=O` the value was “inactive”. The same measure for `NC(=O)N1CCN(c2nc(-c3ccc(Br)cc3)cs2)CC1`: “inactive”; for `COc1ccccc1C1=Nn2c(COc3ccccc3)nnc2SC1`: “inactive”. For `COc1ccc(-c2nc3ccc(Cl)cc3c(=O)n2Cc2ccccc2)cc1COc1ccc(NC(C)=O)cc1` the value was “inactive”.

As to `O=S(=O)(Nc1cccc2cccnc12)c1ccccc1`, the Potency result is “inactive”. With `CCCCN1C(=O)c2ccccc2NC1c1ccc(OC)c(COc2ccc(NC(C)=O)cc2)c1` (stereo not drawn), the Potency result was “inactive”. For `FC(F)(F)c1ccccc1-c1nc(NCc2ccc(Br)cc2)c2ccccc2n1` the value was “inactive”; for `O=C(NC(c1ccco1)c1cc(Cl)c2cccnc2c1O)c1ccccc1` (stereo not drawn), “inactive”.
